Screens from PubChem.
Most compounds without a hit are left out; they make up all but 2% or so of the library.
M4 PAM – CHRM4 positive allosteric modulation; P08173; CHO-K1 hM4/Gqi5, Fluo-8 calcium fluorescence, ACh EC20; 0% = ACh EC20, 100% = maximal ACh; activation, % at 3 µM; 360,000 compounds, 0.4% hits;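 active means activation above its plate's cutoff, the mean activation of sample wells plus 3 SD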
Target sequence (P08173 whole entry, looked up): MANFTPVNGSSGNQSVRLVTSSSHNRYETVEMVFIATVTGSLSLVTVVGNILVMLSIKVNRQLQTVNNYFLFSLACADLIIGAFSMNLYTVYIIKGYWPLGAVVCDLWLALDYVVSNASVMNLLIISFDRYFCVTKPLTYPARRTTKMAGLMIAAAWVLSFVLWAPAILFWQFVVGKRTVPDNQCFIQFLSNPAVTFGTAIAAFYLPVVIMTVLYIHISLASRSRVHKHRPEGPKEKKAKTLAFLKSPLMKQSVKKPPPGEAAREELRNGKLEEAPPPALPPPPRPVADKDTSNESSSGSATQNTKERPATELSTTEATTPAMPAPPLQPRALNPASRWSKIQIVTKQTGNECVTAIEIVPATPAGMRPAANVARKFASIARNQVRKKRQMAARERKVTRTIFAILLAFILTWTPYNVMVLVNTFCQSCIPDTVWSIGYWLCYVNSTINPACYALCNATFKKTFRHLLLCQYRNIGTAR
CHRM4 agonist – agonists of human muscarinic M4 receptor (CHRM4); CHO-K1 hM4/Gqi5, Fluo-8 calcium fluorescence; vehicle 0%, full acetylcholine response 100%; 360,000 compounds, 0.14% hits; P08173; activation, % at 3 µM;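 active means activation above the run mean over all test wells plus 3 SD, cut at about 32% in these data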;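 further: peak over basal fluorescence ratio per well then scaled between controls; 0% = DMSO wells and 100% = acetylcholine at EC100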
CHO-K1 Ca PAM – counter-screen for M1 PAMs: effect in parental CHO-K1 cells | ATP EC20, Fluo-8 calcium fluorescence; 0% at ATP EC20, 100% at ATP max | 360,000 compounds, 0.02% hits | activation, % at 3 µM;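 active means activation above the run cutoff, the mean activation of all test compounds plus 3 SD, cut at about 40% in these data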;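 further: peak over basal fluorescence ratio in a 140 s read after ATP addition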
CHO-K1 Ca antag – nonselective inhibitor or artifact in parental CHO-K1 cells | 360,000 compounds, 0.6% hits | inhibition, % at 3 µM | ATP-induced calcium, Fluo-8 fluorescence;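 active means inhibition above a per-plate cutoff, the plate's mean sample inhibition plus 3 SD, cut at about 24% in these data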;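 further: 0% = DMSO plus EC80 ATP and 100% = DMSO alone without ATP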
M4 antag – CHRM4 antagonism in calcium assay; 360,000 compounds, 0.73% hits; CHO-hM4 cells, ACh EC80, Fluo-8 calcium fluorescence; P08173; inhibition, % at 3 µM;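 active means inhibition above its plate's cutoff, the mean inhibition of sample wells plus 3 SD, cut at about 27% in these data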;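 further: 0% = acetylcholine EC80 with DMSO and 100% = DMSO without agonist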
CHO-K1 Ca ag – M1 agonist counterscreen hit in parental CHO-K1 cells. Fluo-8 calcium fluorescence; scaled to maximal ATP response, vehicle zero. activation, % at 3 µM. 360,000 compounds, 0.48% hits; in the data active means activation above about 15%;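 further: untransfected CHO-K1 host cells lacking M1 receptor as counterscreen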
Starred values were filed as active, the others as inactive; ! = not active in a repeat.

SMILES | M4 PAM | CHRM4 agonist | CHO-K1 Ca PAM | CHO-K1 Ca antag | M4 antag | CHO-K1 Ca ag
OC(CNCc1ccccc1)(c1ccccc1)c1ccccc1 | -6 | 2 | 20 | -17 | -2 | 15*
O=C(NC(=S)NNC(=O)c1ccc(Cl)cc1Cl)c1cccnc1 | -5 | 3 | -5 | 11 | 5 | 0
NCCCC[C@H]1CN=C(N)N1CCC12CC3CC(CC(C3)C1)C2 | -14 | 3 | -9 | -10 | 54* | 0
Cc1ccc(-c2nn(-c3ccccc3)cc2C(=O)Nc2cccc(S(=O)(=O)NC3=NCCC3)c2)cc1 | -3 | 6 | -13 | 34* | 4 | 1
CC(=O)O[C@H]1C[C@@]2(C)[C@@H](C[C@@H](O)[C@H]3[C@@]4(C)CC[C@@H](O)[C@@H](C)[C@@H]4CC[C@@]32C)/C1=C(\CCC=C(C)C)C(=O)O | -16 | 0 | 16 | -12 | 81*! | 1
CC1(C)CC(NC(=O)CCc2ccccc2)CC(C)(C)N1 | -4 | 0 | 3 | -6 | 5 | 0
CCOC(=O)[C@H]1[C@H]2COc3ccc(OC)cc3[C@@H]2N2C(=O)CN(Cc3ccc(Cl)cc3)C(=O)[C@@]12C | -14 | 12 | 3 | -18 | 17 | 3
O=S(=O)(NCc1ccco1)c1ccc(S(=O)(=O)N2CCCC2)cc1 | 3 | 2 | -3 | 2 | 0 | 0
CC(C)N1CCC(=O)NC1=O | 0 | 0 | 12 | -7 | 2 | -1
c1ccc(-c2cnn3c(-c4ccccc4)c(-c4ccccc4)nc3n2)cc1 | 6 | 10 | 11 | 28* | 7 | 31*
Cc1cc(C)c(NC(=O)C2CCCN2CCO)c(C)c1 (stereo not drawn) | 5 | 1 | 19 | -13 | -18 | 1
C=Cc1ccc(Cn2c(C)c(C(=O)NCc3ccc4c(c3)OCCO4)sc2=O)cc1 | -5 | 10 | -10 | 5 | -23 | 1
CC1(C)N=C(SCC(=O)Nc2ccc(Cl)cc2Cl)C(c2ccccc2)=N1 | -1 | 0 | 3 | -6 | -2 | 0
O=C(COc1ccc2c(-c3ccccc3)cc(=O)oc2c1)Nc1ccc(CCO)cc1 | -9 | 14 | -20 | 26* | 2 | 18*
OCCN(CC#CCC(O)(c1ccccc1)C1CCCC1)CCO (stereo not drawn) | -1 | 1 | 20 | -8 | -7 | 1
CC1CCCCC12NC(=O)N(CC(=O)NCc1cccs1)C2=O (stereo not drawn) | 4 | 1 | -5 | 25* | 3 | 2
O=S(=O)(Nc1cccc2ncccc12)c1cccs1 | 1 | 3 | 3 | 15 | 37* | 1
CCN(CC)c1ccc2cc(C(=O)NCc3ccc(F)cc3)c(=N)oc2c1 | -1 | 1 | 11 | 9 | 11 | 5
CCOc1ccc2nc(NC(=O)Nc3ccccc3)sc2c1 | -5 | 5 | -1 | 4 | 5 | 1
C(#CCN1CCCC1)CC(c1ccccc1)c1ccccc1 | -23 | 9 | 3 | -8 | 69* | 7
CCOc1ccc(NS(=O)(=O)c2ccc(C(=O)NCc3ccncc3)cc2)cc1 | 12 | 8 | 28 | -10 | -1 | 7
CC(=O)c1ccc(NC(=O)C2CCCC2)cc1 | -11 | 0 | 23 | -9 | 4 | 0
O=C(C[n+]1cc(-c2ccc(Cl)c(Cl)c2)n2c1CCC2)N1c2ccccc2Sc2ccccc21 | -17 | 0 | 26 | -4 | 98* | 0
O=S(=O)(Nc1ccc(F)cc1)c1ccc(S(=O)(=O)N2CCOCC2)cc1 | -3 | 18 | -4 | 8 | 3 | 34*
O=C1CN(CC(=O)Nc2ccc(Cl)cc2)CCN1 | 2 | 1 | 13 | -1 | -2 | 0
CC(=O)N(Cc1c(C)nn(-c2ccccc2)c1Cl)c1ccc(Cl)cc1 | -5 | -1 | 14 | -8 | 2 | 0
CC1=C/C(=C\C=C(C#N)C#N)N(C)c2ccccc21 | -1 | 10 | 2 | 4 | 2 | 27*
Cc1ccc(OC(C)C(=O)OCC(=O)Nc2sccc2C(N)=O)cc1 (stereo not drawn) | 0 | 20 | -10 | 5 | 9 | 15*
Cc1ccc(C)c(S(=O)(=O)Nc2ccc(O)c3ccccc23)c1 | -7 | 1 | -13 | 12 | 4 | 0
CC1=[N+](C)N(c2ccccc2)C(=O)C1N=Cc1c(Cl)cccc1Cl (stereo not drawn) | -3 | 1 | 10 | 9 | 6 | 16*
